Screening data: PubChem, National Center for Advancing Translational Sciences (NCATS)
IL-1B inflam inh: blocks inflammasome-driven IL-1 beta release. 360,000 compounds, 4.7% hits. THP-1 LPS/ATP IL-1B secretion, AlphaLISA, 16 h; active compounds read low. activity change, % at 57.5 µM. AID 743279; in the data active = activity change below about -50%; inconclusive = mostly about -30% to -49%
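Secreted IL-1B measured by AlphaLISA bead assay after 16 h compound exposure of THP-1 cells; compounds (final up to 57.5 uM) added 1 h before LPS (250 ng/mL) and ATP (1.25 mM) stimulation; lower signal means less secretion.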
Gal4-VP16 FLuc: inhibits Gal4-VP16 luciferase reporter, ROR gamma counter-screen; Drosophila S2 Gal4-VP16 UAS-luciferase, luminescence, 20 h; Potency, µM (doses to about 53.6 µM), for the others: top-dose activity, negative = inhibition, most hits filed as inhibitors; 310,000 compounds, 3.5% hits; AID 2546;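 also: Gal4-VP16 expression switched on by copper sulfate through the metallothionein promoter; potency is read from the fitted curve at half-maximal effect; nearly all actives have a fitted effect of over 50% in size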
TDP1 cell noCPT: qHTS for Inhibitors of human tyrosyl-DNA phosphodiesterase 1 (TDP1): qHTS in cells in absence of CPT. Potency, µM (series often up to 46.2 µM), without a hit: top-dose activity change, negative = growth inhibition, hits mostly inhibitors. 420,000 compounds, 15% hits. AID 686978, 2013. DT40 Tdp1-/- hTDP1 cells, no CPT, ATP luminescence, 48 h; also: potency is read from the fitted curve at half-maximal effect; nearly all actives have a fitted effect of over 55% in size
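Luminescent ATP content (CellTiter-Glo) served as the growth readout. Knockout chicken DT40 cells expressing human TDP1 were exposed to compounds without camptothecin for a minimum 48 hr at 37 °C.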
RORgamma inh: blocks mouse ROR gamma transcriptional activity | P51450 | Drosophila S2 Gal4-RORgamma UAS-luciferase reporter, 20 h | Potency, µM (top dose mostly 53.6 µM), for the others: at the top dose activity change, negative = inhibition, usual class: inhibitors | 310,000 compounds, 5.4% hits; also: potency is read from the fitted curve at half-maximal effect; nearly all actives have a fitted effect of over 60% in size
Target sequence (P51450 whole entry, looked up, the tested form may be a part): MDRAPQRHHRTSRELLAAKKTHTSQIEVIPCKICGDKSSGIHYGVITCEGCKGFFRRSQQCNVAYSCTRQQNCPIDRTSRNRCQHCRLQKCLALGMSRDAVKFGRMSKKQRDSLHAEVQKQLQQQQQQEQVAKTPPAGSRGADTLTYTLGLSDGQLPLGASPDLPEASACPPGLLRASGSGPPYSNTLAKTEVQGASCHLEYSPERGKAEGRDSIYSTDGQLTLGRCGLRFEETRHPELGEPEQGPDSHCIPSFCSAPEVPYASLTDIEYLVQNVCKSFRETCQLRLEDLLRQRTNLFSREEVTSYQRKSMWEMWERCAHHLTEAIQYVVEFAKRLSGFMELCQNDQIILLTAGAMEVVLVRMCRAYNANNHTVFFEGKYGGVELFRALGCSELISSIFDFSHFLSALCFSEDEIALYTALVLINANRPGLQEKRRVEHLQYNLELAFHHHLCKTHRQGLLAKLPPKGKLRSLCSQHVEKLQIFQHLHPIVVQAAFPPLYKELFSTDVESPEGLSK
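Drosophila S2 cells stably expressing Gal4-DBD/mouse RORγ fusion under metallothionein promoter plus UAS-luciferase; compound 1 h, then 700 uM CuSO4 induction for 20 h at ambient temperature; inhibition read as reduced luminescence.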
LDHA inh: inhibitors of human lactate dehydrogenase A. P00338. purified LDHA, NADH/diaphorase-resazurin fluorescence; active compounds read low. activity change, % (values are at about 110 or 230 µM). 480,000 compounds, 0.15% hits; in the data active = activity change below about -30%; inconclusive = mostly about -25% to -30%;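 also: plate controls were DMSO wells for no effect and wells without enzyme for full effect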
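Human LDH5 (2 nM) was incubated with 0.06 mM NADH and 0.2 mM pyruvate for 5 min at room temperature in Tris pH 7.4. Remaining NADH was coupled through diaphorase/resazurin, and resorufin fluorescence was read at 0 and 20 min.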
TDP1 cell CPT: DT40-hTDP1 cell growth loss with CPT. Potency, µM (titrated, usually from 46.2 µM), without a hit: at the highest dose activity change, negative = growth inhibition, usual class: inhibitors. AID 686979. chicken DT40 Tdp1-/-;hTDP1 cells + 20 nM CPT, ATP luminescence, 48 h. 420,000 compounds, 12% hits; also: potency is read from the fitted curve at half-maximal effect; nearly all actives have a fitted effect of over 55% in size
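Chicken DT40 Tdp1-/- cells complemented with human TDP1, 400 cells/well, exposed to compounds plus 20 nM camptothecin for at least 48 h at 37 C; viability read as ATP content by CellTiter-Glo luminescence.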
* = called active by the depositor; ? = inconclusive; / = not tested or not shown; [ ] = another dose, or the depositor's remark. The list is not random: actives were taken first. Their share in the collection is about 18%. Unless noted, calls follow the shape of the dose curve; as a rule, active = well fitted curve in the direction sought with a large enough effect; inconclusive = small, poorly fitted or top-dose-only effect, or another doubt; inactive = no such curve, though single readings can be large; an effect the other way counts as inactive or inconclusive. Unless noted, % is scaled to controls: 0 for no effect and ±100 for the full control effect.

SMILES	IL-1B inflam inh	Gal4-VP16 FLuc	TDP1 cell noCPT	RORgamma inh	LDHA inh	TDP1 cell CPT
CC1CCCC(NC(=O)c2cccc(S(=O)(=O)N3CCN(c4ccccc4)CC3)c2)C1C (configuration not stated)	12	/	13µM*	/	-5	18µM*
N#Cc1ccc(COC(=O)c2ccccc2NCCO)cc1	/	/	/	/	5	/
O=C(Nc1ncc(Cc2ccc(SC(F)F)cc2)s1)c1ccc(OC(F)F)cc1	22	?	1µM*	-45%	0	1.3µM*
COc1ccc(-n2nnnc2C(c2cc3ccccc3o2)N2CCN(C/C=C/c3ccccc3)CC2)cc1 (configuration not stated)	-16	/	15µM*	/	-5	23µM*
CCCCCCCCN1C(=O)[C@H](CC(=O)N2CCCC2)C[C@@]2(C(=O)OCC)CCCC=C12	?	/	8.2µM*	/	8	8.2µM*
Cn1c(NCc2ccccc2Cl)nc2ccccc21	?	/	?	/	-6	-21%
Cn1c(=O)n(CCc2ccccc2)c2ccccc21	22	20%	0%	-1%[1.91 µM]	-3	0%
Cc1ccc(C)c(S(=O)(=O)N2CCCCC2CCNC(=O)C(=O)NCCc2ccco2)c1 (configuration not stated)	-21	/	?	/	-7	?
Fc1ccc(Nc2nc(NCc3cccs3)nc3ccsc23)cc1	-28	/	21µM*	/	-3	?
Cc1ccsc1CN(CC1CCCO1)C(=O)COc1ccccc1 (configuration not stated)	/	/	/	/	-1	/
CN(C(=O)c1ccccc1)N(C)C(=O)c1ccccc1	/	/	/	/	3	/
Cc1c(Cc2ccccc2)c(=O)oc2cc(OCC(=O)N[C@@H](Cc3ccccc3)C(=O)O)ccc12	-1	1%	0%	-2%	-7	16%
CCOC(Cn1c(-c2ccc(OC)cc2)nc2ccccc21)OCC	-5	-2%	16µM*	?	-3	23µM*
CCOC(=O)N1CCN(c2ncnc3c2[nH]c2ccc(F)cc23)CC1	-3	7.1µM*	2.1µM*	?	?	6.5µM*
COC(=O)c1cc(-c2ccc(S(=O)(=O)N3CCCC3)cc2)c(C(F)(F)F)s1	3	1%	?	?	2	10%
CCN1C(=O)[C@H]2[C@@H](c3ccc(-c4ccc(F)cc4)cc3)N[C@@](CC(C)C)(C(=O)OC)[C@H]2C1=O	-66*	/	18µM*	/	0	13µM*
C=CC[C@@H](CC(=O)N(CCO)Cc1ccccc1)C(=O)N[C@H](COC(=O)[C@@H](CC=C)Cc1ccc(F)cc1)c1ccccc1	?	/	13µM*	/	1	15µM*
CC(C)CCn1nc(C(=O)OCC(=O)Nc2ccc(Cl)cc2F)c2ccccc2c1=O	/	/	/	/	-14	/
OC1CCN(c2c3c(nc4cc(-c5cccc(F)c5)nn24)CCCC3)CC1	-100*	6%	21µM*	0%	-8	16µM*
Cc1cccc2c1-c1sc(C(=O)N(C)c3cccc(Cl)c3)cc1CO2	/	/	?	/	2	16µM*
Cc1cccc(-c2nc3c(c(SCC(=O)N(C)C)n2)CCCC3)c1	0	-20%	16µM*	?	-2	?
O=C(c1cc2nc(-c3cccs3)cc(C(F)(F)F)n2n1)N1CCCc2ccccc21	10	-7%	?	16%	-1	18µM*
COc1ccc(NC(=O)CSc2nnc(C3CCCCC3)n2-c2ccccc2)cc1	-6	-5%	18µM*	36%	6	15µM*
Cc1cc(OCC(=O)OCCCC(=O)c2ccc(F)cc2)ccc1Cl	/	/	/	/	-23	/
CC(CC(=O)Nc1ccc(F)cc1)S(=O)(=O)c1ccc2c(c1)CCN2C(=O)C1CC1 (configuration not stated)	/	/	/	/	3	/
SMILES	IL-1B inflam inh	Gal4-VP16 FLuc	TDP1 cell noCPT	RORgamma inh	LDHA inh	TDP1 cell CPT
COC(=O)c1c(C)oc2ccc(N(C(=O)Oc3ccccc3)S(=O)(=O)c3ccc(Cl)c([N+](=O)[O-])c3)cc12	-105*	-3%	21µM*	5%	0	?
COCCOc1cc(NC(=O)c2nn(C)c(=O)c3ccccc23)ccc1OC	/	/	/	/	9	/
COc1ccc(C(=O)Nc2ccccc2N2CCCCC2)cc1S(=O)(=O)NC(C)C	/	/	/	/	9	/
Cc1ccc(C2=Nc3ccccc3NC(c3ccncc3)=N2)cc1	/	/	13µM*	/	-2	?
CCc1ccc(NC(=O)CSc2nc3n[nH]c(C)c3c(=N)n2-c2cccc(OC)c2)cc1	-19	3%	26µM*	-2%	1	18µM*
O=C(Nc1nc2ccccc2[nH]1)c1cccc(F)c1	24	7.1µM*	16µM*	5.6µM*	-2	?
CC(C(=O)N(C)C1(C#N)CCCCC1)N(C)CC(=O)Nc1cccc(F)c1 (configuration not stated)	/	/	/	/	-13	/
OC(COc1ccc2cc(Br)ccc2c1)CN1CCN(c2ccccn2)CC1 (configuration not stated)	-12	-2%	?	0%	-2	?
